Screening data as filed in PubChem BioAssay.
A selection: hits, their analogues and other compounds. The true share with any hit is near 1.1%.
Mtb bLac sens – beta-lactam sensitization of Mtb H37Rv; M. tuberculosis H37Rv growth with meropenem, percent inhibition; inhibition, % at 25 µM; hit rate 0.27% among 330,000; AID 434955;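 note: growth measured after seven days incubation then overnight dye step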
Mtb BioA inh – BioA (M. tuberculosis) enzyme inhibition | purified M. tuberculosis BioA enzyme, plate reader | inhibition, % at 9.99 µM | hit rate 0.096% among 360,000; in the data active = inhibition above about 40%; inconclusive = no clear call, values can overlap the other calls
Y pestis TopoI – Y. pestis Topo-I inhibition via cleavage products; Y. pestis Topo-I cleavage product accumulation, plate reader; AID 504884; activity, % at 10 µM; hit rate 0.064% among 360,000; in the data active = activity above about 50%, passing the limit was not always enough; inconclusive = no clear call, values can overlap the other calls
BJeLR viability – BJeLR cell viability loss. BJeLR (HRASV12) viability, CellTiter-Glo ATP luminescence, 48 h. inhibition, % (no concentration beside the values). hit rate 0.17% among 300,000. AID 1554; in the data active = inhibition above about 50%; inconclusive = no clear call, values can overlap the other calls
RecA splice inh – blocks M. tuberculosis RecA intein splicing; P9WHJ3; cell-free RecA intein splicing, fluorescence; inhibition, % (no concentration beside the values); hit rate 0.75% among 290,000; in the data active = inhibition above about 30%; inconclusive = no clear call, values can overlap the other calls
Target sequence (P9WHJ3 whole entry, looked up, canonical isoform): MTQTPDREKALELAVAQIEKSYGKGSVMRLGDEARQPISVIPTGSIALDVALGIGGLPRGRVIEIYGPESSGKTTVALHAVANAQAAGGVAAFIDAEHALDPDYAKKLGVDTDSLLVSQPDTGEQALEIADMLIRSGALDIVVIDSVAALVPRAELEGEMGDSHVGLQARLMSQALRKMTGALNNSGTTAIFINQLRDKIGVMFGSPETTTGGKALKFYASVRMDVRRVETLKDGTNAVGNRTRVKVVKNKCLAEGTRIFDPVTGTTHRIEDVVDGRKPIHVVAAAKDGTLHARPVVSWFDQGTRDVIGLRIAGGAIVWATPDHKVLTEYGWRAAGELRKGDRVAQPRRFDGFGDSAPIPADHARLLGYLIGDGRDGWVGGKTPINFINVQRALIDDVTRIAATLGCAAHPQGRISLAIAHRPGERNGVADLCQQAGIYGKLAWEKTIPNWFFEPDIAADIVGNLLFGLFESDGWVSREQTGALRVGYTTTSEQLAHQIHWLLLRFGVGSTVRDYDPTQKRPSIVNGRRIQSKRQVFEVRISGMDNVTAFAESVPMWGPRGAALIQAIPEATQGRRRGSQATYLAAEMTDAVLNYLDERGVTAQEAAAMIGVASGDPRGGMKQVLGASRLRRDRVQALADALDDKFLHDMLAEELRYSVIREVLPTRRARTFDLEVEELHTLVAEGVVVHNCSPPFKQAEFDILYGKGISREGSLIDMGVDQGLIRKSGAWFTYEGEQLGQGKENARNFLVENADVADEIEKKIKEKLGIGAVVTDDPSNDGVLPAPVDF
CCHFV vOTU inh – blocks the CCHF virus ovarian tumor domain protease; CCHFV vOTU protease, Pep-AMC fluorescence; inhibition, % at 11.5 µM; hit rate 0.55% among 370,000; AID 651958; in the data active = inhibition above about 30%
GFP chromophore – counter-screen: blocks GFP chromophore formation. EC50, µM. shares compounds with RecA splice inh. cell-free GFP chromophore formation, fluorescence. hit rate 83% among 2,100
Hits are given with their value; – = inactive; ? = inconclusive; · = not tested or not shown. Unless noted, the rule behind the calls is not given here.

SMILES | Mtb bLac sens | Mtb BioA inh | Y pestis TopoI | BJeLR viability | RecA splice inh | CCHFV vOTU inh | GFP chromophore
CN1CCN(Cc2cc(=O)oc3ccc(Cl)cc23)CC1 | – | · | – | – | 48.0 | – | –
Cc1ccc(N2C(=O)NC(=O)/C(=C/c3ccc(OC(=O)c4cccs4)cc3)C2=O)cc1 | – | – | – | – | 34.1 | – | 0.819
Cc1ccc(SCc2[nH]nc3c2C2(C(=O)N(C)c4ccccc42)C(C#N)=C(N)O3)cc1 (stereo unspecified) | – | – | – | – | – | – | ·
CCOC(=O)C1CCN(Cc2ccc3ccccc3c2)CC1 | – | – | – | – | – | – | ·
COc1ccc(N2CCN(C(=O)c3ccc(Oc4ccc(C(F)(F)F)cn4)cc3)CC2)cc1 | – | – | – | – | 31.1 | – | –
C[C@@H]1CN([C@H](C)CO)S(=O)(=O)c2ccc(C3=CCCCC3)cc2O[C@H]1CN(C)Cc1cncnc1 | · | – | · | · | · | · | ·
COc1ccc(NC(=O)N(C)C[C@@H]2Oc3ncc(-c4ccc(C#N)cc4)cc3C(=O)N([C@H](C)CO)C[C@H]2C)cc1 | · | – | · | · | · | · | ·
Oc1cccc(Nc2nc(-c3ccccc3Cl)nc3ccccc23)c1 | – | – | – | – | 35.0 | – | –
N#Cc1cc(Cl)c(N2CCOCC2)cc1C#N | – | – | – | – | – | – | ·
Cc1cccc(CS(=O)(=O)c2ncc(Cl)c(C(=O)Nc3c(C)cccc3C)n2)c1 | – | – | – | – | 46 | – | 9.9
CCCCCCCCN1C(=O)[C@H](CC(=O)NCCCOCCCC)C[C@@]2(C(=O)OC)CC(C)(C)CC=C12 | · | · | · | · | · | – | ·
C#CC(=O)N(c1cc(OC)ccc1OC)C(C(=O)NC1CCCC1)c1cccs1 (stereo unspecified) | – | – | – | – | 31.3 | · | 2.94
CN1C(=O)c2cc(NC(=O)Nc3ccc(Cl)cc3)ccc2OC[C@H]2O[C@H](CC(=O)NCCN3CCCCC3)CC[C@H]21 | · | – | · | · | · | · | ·
O=C(CSc1nc2ccc(Cl)cc2[nH]1)NCc1ccco1 | – | – | – | – | – | – | ·
O=C(CCN1CCCCC1)NCC[C@H]1CC[C@@H](NS(=O)(=O)c2cccc(Cl)c2)[C@H](CO)O1 | · | – | · | · | · | · | ·
FC(F)(F)c1ccc(C2[C@H]3CN(Cc4ccc(-c5ccccc5)cc4)[C@H](c4ccccc4)C34CC2(c2cccnc2)C4)cc1 (stereo partly specified) | – | · | · | – | – | – | ·
COc1ccc(NC(=O)N(C)C[C@H]2OCCCC[C@H](C)Oc3ccc(NC(=O)C4CCCCC4)cc3C(=O)N([C@@H](C)CO)C[C@H]2C)cc1 | · | – | · | · | · | · | ·
CCS(=O)(=O)c1ncc(Cl)c(C(=O)Nc2ccc(S(=O)(=O)N(C)c3ccccc3)cc2)n1 | – | – | – | – | 97 | – | 1.6
Cc1ccc(S(=O)(=O)N(C)C[C@@H]2Oc3ccc(NC(=O)CCC(F)(F)F)cc3C(=O)N([C@H](C)CO)C[C@@H]2C)cc1 | · | – | · | · | · | · | ·
CC(=O)n1cc(N(C(=O)CCl)c2ccccc2)c2ccccc21 | – | – | – | 100.4 | 85.5 | – | 4.41
O=C(C[C@@H]1C=C[C@H](NC(=O)NC2CCCCC2)[C@@H](CO)O1)NCc1ccccc1 | · | – | · | · | · | · | ·
COc1cccc(S(=O)(=O)Nc2ccc3c(c2)OC[C@@H](C)NC[C@H](C)[C@H](OC)CN(C)C3=O)c1 | · | – | · | · | · | · | ·
CCOC(=O)c1ccc(Nc2ncnc3c2cnn3C)cc1 | – | – | – | – | – | – | ·
COc1ccc(C2C(C#N)=C(N)Oc3c2c(-c2ccccc2)nn3-c2ccccc2)c(OC)c1OC (stereo unspecified) | – | – | – | – | – | – | ·
CCOc1cc(/C=C2/C(=N)N3N=C(CC)SC3=NC2=O)ccc1OC(=O)c1ccco1 | – | – | – | – | – | – | ·
SMILES | Mtb bLac sens | Mtb BioA inh | Y pestis TopoI | BJeLR viability | RecA splice inh | CCHFV vOTU inh | GFP chromophore
COc1ccc2nc3cccc(OC)c3nc2c1 | – | – | – | – | 45.5 | – | 24.2
O=c1[nH]nc(Cc2ccccc2)c2ccccc12 | – | – | – | – | – | – | ·
C[C@@H]1CCCCO[C@H](CN(C)S(=O)(=O)c2cccs2)[C@@H](C)CN([C@@H](C)CO)C(=O)c2cc(NC(=O)CCC(F)(F)F)ccc2O1 | · | – | · | · | · | · | ·
Cc1ccc(-n2nc(C)c3c2OC(N)=C(C#N)C3c2ccc(C)o2)cc1 (stereo unspecified) | – | – | – | – | 79.8 | – | 16.6
COCCNCC(=O)Nc1ccc(C)c(S(=O)(=O)N2CCCCC2)c1 | – | – | – | – | – | – | ·
CS(=O)(=O)c1ncc(Cl)c(C(=O)Nc2ccc(N3CCOCC3)cc2)n1 | – | · | – | – | 45 | · | 38
O=C(c1cccs1)[C@@H]1[C@@H]2C(=O)N(Cc3ccc4c(c3)OCO4)C(=O)[C@@H]2C2c3ccccc3C=CN21 (stereo partly specified) | – | · | · | – | 37.8 | · | 4.24
Cc1ccc(-n2nc(C)c3c2OC(N)=C(C#N)C3c2ccco2)cc1 (stereo unspecified) | – | – | – | – | 69.0 | – | 10.6
COCC#Cc1ccc2c(c1)O[C@@H](CN(C)S(=O)(=O)c1cccc(OC)c1)[C@@H](C)CN([C@H](C)CO)S2(=O)=O | · | – | · | · | · | · | ·
O=C(O)C1Nc2c(O)cc(Cl)c([N+](=O)[O-])c2C2C=CCC12 (stereo unspecified) | – | · | – | – | 43 | 35 | 13
C[C@H](O)C#Cc1cnc2c(c1)C(=O)N([C@H](C)CO)C[C@H](C)[C@@H](CN(C)CC1CCOCC1)O2 | · | – | · | · | · | · | ·
Nc1cc(N)c(OCC(F)(F)F)cc1OCC(F)(F)F | – | – | – | – | 91.6 | · | 7.62
Cc1cccc(Nc2nc(NCc3ccco3)c3ccccc3n2)c1 | – | · | – | – | 33 | – | 15
C[C@H](CO)N1C[C@H](C)[C@@H](CN(C)Cc2ccccc2)Oc2ccc(NC(=O)Nc3ccc(F)cc3)cc2C1=O | · | – | · | · | · | · | ·
O=[N+]([O-])c1cccc2c(N3CCOCC3)ccnc12 | – | · | – | – | – | – | ·
CC(C)NC(=O)N1C[C@H]2[C@@H](c3ccccc31)[C@H](CO)N2C(=O)c1ccccc1 | · | – | · | · | · | · | ·
COc1ccccc1NC(=O)N[C@@H]1CC[C@@H](CCNS(=O)(=O)c2ccc(F)cc2)O[C@@H]1CO | · | – | · | · | · | · | ·
Cc1cccc(CS(=O)(=O)c2nnc([C@H](Cc3ccccc3)NC(=O)OC(C)(C)C)o2)c1 | – | – | – | – | 36.4 | · | 10.9
CC1(C)CC(=O)C(C2(O)C(=O)NC(=O)NC2=O)=C(O)C1 | – | – | – | – | 95 | – | 2.5
O=C(NC1CCCC1)C(c1ccc(F)cc1)N(Cc1ccc(F)cc1)C(=O)CCl (stereo unspecified) | – | – | – | – | 55.8 | – | 1.75
COC1(OC)C(/C=C/c2ccc(C)cc2)C(C#N)(C#N)C1(OC)OC (stereo unspecified) | – | – | – | – | 59 | – | –
COc1cccc(CN2[C@H](CO)[C@@H]3c4ccccc4N(C(=O)C4CC4)C[C@@H]32)c1 | · | – | · | · | · | · | ·
C[C@@H]1CN([C@H](C)CO)C(=O)c2cc(-c3ccc(F)cc3)cnc2O[C@@H]1CN(C)CC1CCCC1 | · | – | · | · | · | · | ·
NNc1n[nH]c(=S)n1N | – | – | – | – | 78 | – | –
O=C(Nc1ccccc1)Nc1ccc(O)c2ccccc12 | – | · | · | – | 60 | · | 3
O=C(O)c1cccc(Cn2c(Cl)c(/C=N/Nc3ccccc3)sc2=O)c1 | – | · | – | – | 30 | · | –
